For eight molecules, composite z-score and z-score results are on record in PubChem BioAssay.

The subject of assay [1] is Wnt5a (protein binding on small-molecule microarray). The assay is described as follows: Wnt5a binders on small-molecule microarray, primary screen, biophysical, 635/667 nm fluorescence (AID 1142).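 Further: fluorescence read at 667 nm with signal to noise per printed feature.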 Particulars: 635 nm fluorescence, higher = more signal.
Assay [2] in a line: cell viability in Huh7 cells, primary screen, cytotoxicity control for HCV replication inhibitor project, CellTiter-Glo luminescence, basal, 48 h (AID 1143).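 Further: Huh7 hepatoma cells carrying a hepatitis C replication reporter with no stimulus; test concentration not given here.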 Particulars: Huh7 HCV replicon, higher = more signal, called active from +8 up or from −8 down.
Assay [3] is described as follows: P. aeruginosa biofilm formation inhibitors, primary screen, PAO1 strain, BacTiter-Glo luminescence, LB-PBS (AID 1144). The settings on record: 12 h, higher = more signal.
Assay [4] is described as follows: CREB reporter modulators without forskolin, primary screen, cell-based, PC12, CRE-LacZ reporter, unstimulated (AID 1145). The settings on record: no forskolin, luminescence, 4.5 h, higher = more signal, called active from +8 up or from −8 down.
Assay [5] is described as follows: CREB reporter modulators under forskolin, primary screen, cell-based, PC12, CRE-LacZ reporter, forskolin-stimulated (AID 1146).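 Further: PC12 cells with 6xCRE LacZ reporter stimulated by forskolin 10 µM; beta-galactosidase reporter signal reflecting CREB driven transcription.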 The settings on record: luminescence, 4.5 h, higher = more signal, called active from +8 up or from −8 down.
For assay [6], the target named is Streptavidin (Streptomyces avidinii) (UniProt P22629). Nature of the assay: streptavidin binders on small-molecule microarray, primary screen, artefact control for SMM compound annotation, biophysical, 635/667 nm fluorescence (AID 1147).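 Further: signal reflects streptavidin binding to arrayed compounds as a control protein.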 The settings on record: streptavidin binding, higher = more signal.
The nature of assay [7]: small-molecule binders of probe aInhba, primary screen, biochemical, small-molecule microarray, 635/667 nm fluorescence (AID 1148).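 Further: score merges 667nm spot fluorescence with signal-to-noise for antibody binding to printed compounds.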 The settings on record: higher = more signal.
The target in assay [8] is Torsin-1A (Homo sapiens) (UniProt O14656). The assay is described as follows: torsin A binders from cell lysate, primary screen, small-molecule microarray, wild-type, 635/667 nm (AID 1149). The settings on record: COS7 hTOR1A-WT lysate, 635 nm fluorescence, higher = more signal.
For assay [9] the target is unchanged. The assay is described as follows: small-molecule binders of mutant TOR1A in lysate, primary screen, cell lysate, small-molecule microarray, COS7 lysate, 635/667 nm fluorescence (AID 1150).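 Further: score pools 667 nm emission and signal to noise measuring lysate protein binding.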 The settings on record: COS7 hTOR1A mutant lysate, 635 nm fluorescence, higher = more signal.
In assay [10] the test system is Sonic hedgehog protein (Shh). The assay is described as follows: small-molecule binders of Shh protein, primary screen, biochemical, small-molecule microarray, 635/667 nm fluorescence (AID 1151).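 Further: Shh protein binding to compounds spotted on small-molecule microarray slides; score combines spot fluorescence intensity with signal-to-noise across triplicate slides.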 Particulars: small-molecule microarray binding, 635 nm fluorescence; higher = more signal.
Assay [11] can be described thus: E. coli DRC41 culture turbidity changes, primary screen, E. coli filamentation inducer project, strain DRC41, OD650, 48 h (AID 1152).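 Further: E. coli MC1000 strain DRC41 lacking acrAB efflux pump and sulA.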 Particulars: E. coli DRC41 (acrAB sulA), higher = more signal, called active from +8 up or from −8 down.
The nature of assay [12]: small-molecule binders of probe aLefty1, primary screen, biochemical, small-molecule microarray, 635/667 nm fluorescence (AID 1153).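 Further: score merges spot fluorescence with signal-to-noise ratio from the scanned slide images.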 The settings on record: higher = more signal.
Assay [13] can be described thus: PSAC antagonists in infected red cells, primary screen, cell-based, P. falciparum Indochina, OD700, 1 h (AID 1154). The settings on record: P. falciparum Indochina infected RBC osmotic lysis, higher = more signal, called active from +8 up or from −8 down.
A short description of assay [14]: PSAC antagonists in infected red cells, primary screen, cell-based, P. falciparum Indochina, OD700, 2 h (AID 1155).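 Further: lysis reports solute entry through the parasite surface anion channel PSAC; channel blockers reduce lysis of infected cells.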 The settings on record: P. falciparum Indochina infected erythrocytes, osmotic lysis OD700; higher = more signal, called active from +8 up or from −8 down.
Assay [15] in a line: osmotic lysis modulators in infected erythrocytes, primary screen, PSAC antagonist project, cell-based, P. falciparum Indochina, OD700, 3 h (AID 1156). Particulars: higher = more signal, called active from +8 up or from −8 down.
Assay [16] can be described thus: PSAC antagonists in infected red cells, primary screen, cell-based, P. falciparum Indochina, OD700, 18 h (AID 1157). The settings on record: P. falciparum Indochina infected erythrocytes, osmotic lysis OD700, 18 h; higher = more signal, called active from +8 up or from −8 down.
The nature of assay [17]: modulators of S6 phosphorylation in cells, primary screen, cell-based, A549, cytoblot, luminescence, serum-stimulated (AID 1158).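 Further: serum-stimulated A549 lung adenocarcinoma cells; signal is phosphorylated S6 detected by cytoblot immunostaining with HRP secondary.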 Particulars: A549 phospho-S6 cytoblot, 5 h, higher = more signal.
For assay [18], the target named is NADPH oxidase 2 (Homo sapiens) (UniProt P04839). Nature of the assay: NOX2-dependent H2O2 signal modulators, primary screen, NOX inhibitor project, cell-based, HEK293-NOX2, PMA-stimulated, Amplex Red fluorescence (AID 1159). Further: test concentration not given here. The settings on record: 45 min, higher = more signal, called active from +8 up or from −8 down.
Assay [19] addresses NADPH oxidase 4 (Homo sapiens) (UniProt Q9NPH5). Nature of the assay: NOX4-dependent H2O2 signal modulators, primary screen, NOX inhibitor project, cell-based, HEK293-NOX4, tetracycline-induced, Amplex Red fluorescence (AID 1160). The settings on record: 45 min, higher = more signal, called active from +8 up or from −8 down.
In assay [20] the target is NADPH oxidase 5 (Homo sapiens) (UniProt Q96PH1). The assay is described as follows: NOX5-dependent H2O2 signal modulators, primary screen, NOX inhibitor project, cell-based, HEK293-NOX5, Amplex Red fluorescence (AID 1161). Particulars: HEK293-NOX5, ionomycin, 45 min, higher = more signal.

Active and inactive are the calls of the source. Unless noted, how the calls were made is not given here.

Sequence of NADPH oxidase 5 (Homo sapiens) (Q96PH1 whole entry, looked up): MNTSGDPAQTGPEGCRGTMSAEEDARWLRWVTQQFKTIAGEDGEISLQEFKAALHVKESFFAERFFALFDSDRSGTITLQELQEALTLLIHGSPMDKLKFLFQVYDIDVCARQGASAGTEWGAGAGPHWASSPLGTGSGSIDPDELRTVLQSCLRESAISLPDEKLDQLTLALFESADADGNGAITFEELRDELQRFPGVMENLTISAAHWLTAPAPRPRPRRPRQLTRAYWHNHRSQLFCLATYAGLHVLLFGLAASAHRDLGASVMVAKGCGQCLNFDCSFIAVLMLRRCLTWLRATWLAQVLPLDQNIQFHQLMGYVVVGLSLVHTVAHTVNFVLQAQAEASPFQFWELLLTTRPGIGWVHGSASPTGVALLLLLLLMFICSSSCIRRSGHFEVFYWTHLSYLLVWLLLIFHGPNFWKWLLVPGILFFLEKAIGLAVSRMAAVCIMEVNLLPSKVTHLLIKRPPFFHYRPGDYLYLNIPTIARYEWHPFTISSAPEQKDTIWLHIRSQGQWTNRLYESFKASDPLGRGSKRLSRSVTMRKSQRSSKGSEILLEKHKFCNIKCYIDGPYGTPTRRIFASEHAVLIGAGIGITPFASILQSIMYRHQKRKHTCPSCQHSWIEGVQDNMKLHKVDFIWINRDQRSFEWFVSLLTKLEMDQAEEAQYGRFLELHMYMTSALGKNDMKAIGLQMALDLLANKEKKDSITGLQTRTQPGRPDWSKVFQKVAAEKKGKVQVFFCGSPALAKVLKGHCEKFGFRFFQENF
Sequence of Streptavidin (Streptomyces avidinii) (P22629 whole entry, looked up): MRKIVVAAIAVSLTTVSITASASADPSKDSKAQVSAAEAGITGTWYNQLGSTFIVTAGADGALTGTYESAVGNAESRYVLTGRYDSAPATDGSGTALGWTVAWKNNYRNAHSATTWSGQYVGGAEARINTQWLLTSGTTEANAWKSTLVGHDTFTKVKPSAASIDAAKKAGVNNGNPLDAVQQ
Sequence of NADPH oxidase 2 (Homo sapiens) (P04839 whole entry, looked up): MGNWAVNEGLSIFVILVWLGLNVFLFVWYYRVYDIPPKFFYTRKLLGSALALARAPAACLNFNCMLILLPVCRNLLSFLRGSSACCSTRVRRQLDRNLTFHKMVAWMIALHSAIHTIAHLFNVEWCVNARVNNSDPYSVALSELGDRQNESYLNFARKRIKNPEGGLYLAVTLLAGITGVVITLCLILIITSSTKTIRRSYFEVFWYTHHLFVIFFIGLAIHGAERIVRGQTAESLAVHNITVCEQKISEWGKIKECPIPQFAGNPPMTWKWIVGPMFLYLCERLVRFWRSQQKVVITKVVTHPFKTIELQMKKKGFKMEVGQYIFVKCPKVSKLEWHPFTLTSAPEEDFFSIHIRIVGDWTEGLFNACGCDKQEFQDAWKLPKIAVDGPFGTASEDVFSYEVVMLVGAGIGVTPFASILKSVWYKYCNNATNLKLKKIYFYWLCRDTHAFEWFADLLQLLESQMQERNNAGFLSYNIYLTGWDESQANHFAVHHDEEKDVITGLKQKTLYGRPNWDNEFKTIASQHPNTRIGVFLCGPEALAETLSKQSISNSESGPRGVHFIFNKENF
Sequence of Torsin-1A (Homo sapiens) (O14656 whole entry, looked up): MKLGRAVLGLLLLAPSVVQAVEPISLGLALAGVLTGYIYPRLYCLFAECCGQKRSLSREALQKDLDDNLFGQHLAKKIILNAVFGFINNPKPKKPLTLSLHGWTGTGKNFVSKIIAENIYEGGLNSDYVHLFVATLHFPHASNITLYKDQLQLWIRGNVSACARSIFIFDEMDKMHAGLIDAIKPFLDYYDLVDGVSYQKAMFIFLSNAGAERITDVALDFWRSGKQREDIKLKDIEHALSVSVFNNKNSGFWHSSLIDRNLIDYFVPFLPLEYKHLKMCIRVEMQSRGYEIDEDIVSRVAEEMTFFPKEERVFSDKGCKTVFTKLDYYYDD
Sequence of NADPH oxidase 4 (Homo sapiens) (Q9NPH5 whole entry, looked up): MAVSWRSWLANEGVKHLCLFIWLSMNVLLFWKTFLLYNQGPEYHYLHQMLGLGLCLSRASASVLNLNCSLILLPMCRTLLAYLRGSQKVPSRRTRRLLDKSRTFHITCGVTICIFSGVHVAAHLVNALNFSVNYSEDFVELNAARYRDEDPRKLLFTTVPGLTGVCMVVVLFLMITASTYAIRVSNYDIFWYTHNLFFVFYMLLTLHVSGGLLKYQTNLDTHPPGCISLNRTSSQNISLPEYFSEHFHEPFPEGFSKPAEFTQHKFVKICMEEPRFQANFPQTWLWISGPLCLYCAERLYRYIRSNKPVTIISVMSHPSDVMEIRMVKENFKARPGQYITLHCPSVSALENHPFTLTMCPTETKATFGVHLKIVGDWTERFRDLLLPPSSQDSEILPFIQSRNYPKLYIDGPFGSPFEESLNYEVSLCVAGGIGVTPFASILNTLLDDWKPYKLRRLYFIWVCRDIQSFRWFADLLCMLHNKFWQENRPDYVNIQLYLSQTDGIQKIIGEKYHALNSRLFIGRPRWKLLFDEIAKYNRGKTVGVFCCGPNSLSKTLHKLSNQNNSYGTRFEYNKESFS

In the case of `CCCC=C(CCC)[C@@H](NC(=O)c1ccc(-c2ccccc2)cc1)c1ccc(C(=O)OC)cc1`, the composite z-score in assay [1] was -0.0745; in [6], 1.09; in [7] it was 0.0872; in assay [8] it was -0.162; in assay [9], 0.0735; in [10], -0.809. This molecule also registered a composite z-score in [12] of 0.547. Moreover, the z-score in assay [2] is -0.116 (inactive); in assay [3], 0.29 (inactive); in [4] it was 0.576 (inactive); in assay [5], 0.381 (inactive); in assay [11], -1.23 (inactive); in assay [13], 0.626 (inactive). Also, the z-score in assay [14] is 0.453 (inactive); in [15], -0.104 (inactive); in assay [16], 0.987 (inactive); in [17] it was 0.692; in assay [18] it was -0.0895 (inactive); in [19] it was 1.13 (inactive). In addition, in assay [20], the z-score amounted to 1.81.

In the case of `COC(=O)[C@H](C)NC(=O)CCC1CC(OC(=O)NCCc2ccc(F)cc2)CC2(CCCC(COC(=O)NCCc3ccc(Cl)cc3)O2)O1` (stereo not given in full), the composite z-score in assay [1] was 0.606; in assay [6], 1.07; in [7] it was -0.0937; in [8] it was 2.31; in assay [9], -0.177; in assay [10] it was 1.31. Also, the composite z-score in [12] was -0.0464. Also, the z-score was -0.195 (inactive) in [2]; -0.739 (inactive) in assay [3]; -0.0732 (inactive) in assay [4]; -0.195 (inactive) in assay [5]; 0.954 (inactive) in assay [11]; 1.83 (inactive) in assay [13]. The z-score in assay [14] is 0.316 (inactive); in assay [15] it was -0.0413 (inactive); in assay [16], 0.2 (inactive); in [17], 0.0808; in [18], 0.431 (inactive); in assay [19], 0.778 (inactive). In addition, the z-score in assay [20] turned out to be 0.612.

`CCOC(=O)[C@H](CC(C)C)NC(=O)CCC1CC(OC(=O)NCc2cccc3ccccc23)CC2(CCCC(COC(=O)NCCN3CCOCC3)O2)O1` (stereo not given in full): the composite z-score was 0.201 in [1]; 0.308 in assay [6]; -0.0494 in assay [7]; 0.0423 in assay [8]; 0.765 in [9]; 0.717 in [10]. Further, in assay [12], the composite z-score was -0.275. In addition, the z-score in assay [2] is -0.293 (inactive); in [3] it was -0.677 (inactive); in [4], -0.164 (inactive); in [5], 1.14 (inactive); in assay [11], -2.17 (inactive); in assay [13] it was -0.839 (inactive). Further, the z-score in assay [14] is -0.655 (inactive); in assay [15], -2.08 (inactive); in assay [16] it was -0.709 (inactive); in assay [17] it was 0.0369; in assay [18] it was 0.428 (inactive); in assay [19] it was 0.647 (inactive). Also, the z-score in assay [20] was -0.0177.

On to `CC(C)(C)OC(=O)CC[C@]1(C(N)=O)COC(c2ccc(OCCCO)cc2)=N1`, for which the composite z-score was 0.681 in assay [1]; 0.248 in [6]; 0.923 in assay [7]; 0.833 in [8]; 0.493 in assay [9]; -0.769 in [10]. In [12], the composite z-score came out at 0.802. Moreover, the z-score in assay [2] is 0.0853 (inactive); in assay [3], 0.361 (inactive); in assay [4], -0.585 (inactive); in assay [5], -0.438 (inactive); in assay [11] it was 0.311 (inactive); in assay [13], 0.75 (inactive). Besides, the z-score in [14] was -0.267 (inactive); in [15], 0.295 (inactive); in [16], 0.0515 (inactive); in assay [17], -0.777; in assay [18], 0.381 (inactive); in [19] it was -0.585 (inactive). In assay [20], the z-score was found to be 0.612.

`CCc1cc2c(nc1CC)CCN(CCC(C)=NOC[C@@H](O)[C@H]1O[C@@H]3OC(C)(C)O[C@@H]3[C@H]1O)C2`: the composite z-score in assay [1] is 0.146; in assay [6] it was 0.18; in [7] it was -0.0216; in assay [8], 0.3; in [9] it was 0.101; in [10], 0.528. Further, the composite z-score in assay [12] is -0.179. Also, the z-score in [2] is 0.731 (inactive); in assay [3] it was -0.319 (inactive); in assay [4], 0.006 (inactive); in [5], 0.347 (inactive); in [11], -1.12 (inactive); in assay [13], 0.202 (inactive). Besides, the z-score in assay [14] was -0.336 (inactive); in assay [15], 0.0286 (inactive); in assay [16] it was 0.0977 (inactive); in assay [17] it was -0.512; in [18], 0.336 (inactive); in assay [19], 0.494 (inactive). Moreover, the z-score in assay [20] was found to be 2.57.

With `O=C(CS)NCCCCCNC(=O)[C@@H]1C[C@@H]2C(=O)N[C@@H](Cc3ccccc3)C(=O)N2[C@@H]1c1ccc(O)cc1`, the composite z-score in assay [1] was 0.835; in assay [6], -0.859; in assay [7], -0.128; in assay [8], 0.489; in assay [9], 0.845; in [10] it was 0.981. In addition, the composite z-score in [12] was 0.0839. The z-score was -0.0984 (inactive) in assay [2]; -0.616 (inactive) in assay [3]; 0.692 (inactive) in [4]; -0.981 (inactive) in [5]; 0.942 (inactive) in assay [11]; 10.1 (active) in assay [13]. In addition, the z-score in [14] was 1.07 (inactive); in assay [15], -0.676 (inactive); in [16] it was 0.325 (inactive); in [17], -0.205; in [18], 0.727 (inactive); in assay [19], -0.142 (inactive). In addition, the z-score in assay [20] was determined as 0.0233.

For the molecule `CCN1C(=O)[C@H]2[C@H]3[C@H](O)[C@H](O)CC(=NOCc4ccccc4)[C@@H]3CC[C@H]2C1=O`, the composite z-score is -0.0713 in assay [1]; -0.0346 in [6]; -0.0575 in [7]; 0.962 in assay [8]; 0.236 in assay [9]; 0.531 in assay [10]. Further, the composite z-score in [12] came to 0.0224. Also, the z-score in assay [2] is -0.672 (inactive); in [3], 0.855 (inactive); in [4], 1.42 (inactive); in assay [5], 0.479 (inactive); in assay [11], 0.401 (inactive); in [13], 0.425 (inactive). The z-score in [14] is -1.09 (inactive); in [15], -0.0231 (inactive); in assay [16], -2.2 (inactive); in [17], 2.27; in assay [18], -0.521 (inactive); in [19] it was -0.0627 (inactive). For the same molecule, in assay [20], the z-score was found to be 0.388.

Consider `COC(=O)[C@H](C)NC(=O)CCC1CC(OC(=O)NCc2cccc3ccccc23)CC2(CCCC(COC(=O)NCCc3ccc(Cl)cc3)O2)O1` (stereo not given in full), for which the composite z-score in assay [1] is -0.173; in [6], 0.558; in assay [7], -0.152; in assay [8] it was 0.405; in [9], 0.353; in assay [10], 0.569. Also, in assay [12], the composite z-score was -0.375. Besides, the z-score is -0.006 (inactive) in [2]; -0.494 (inactive) in [3]; 0.2 (inactive) in [4]; 0.45 (inactive) in assay [5]; 0.434 (inactive) in [11]; 0.119 (inactive) in assay [13]. For the same molecule, the z-score was -0.214 (inactive) in assay [14]; -0.801 (inactive) in [15]; -0.193 (inactive) in assay [16]; 0.362 in assay [17]; 0.779 (inactive) in assay [18]; 1.18 (inactive) in [19]. The molecule also came in with a z-score in assay [20] of 1.55.
